The results in this text go back to PubChem BioAssay AID1851 (National Center for Advancing Translational Sciences (NCATS), 2009).

Where “and” joins values, the source holds several entries; their conditions need not be identical. Equal entries are not always repeated. In all, about 16,000 compounds went through this assay and about 4,000 (25%) were called active. Another 26% or so got no clear call; they are omitted. Calls come from the whole dose curve; as a rule, active = well fitted curve in the direction sought with a large enough effect; inconclusive = small, poorly fitted or top-dose-only effect, or effect the other way; inactive = no such curve, though single readings can be large or run the other way. These entries were drawn from the full list.
% is set by controls: 0 for no effect and ±100 for the full control effect.

For this assay, the target named is Cytochrome P450 2C9 (Homo sapiens) (UniProt P11712). The assay is described as follows: Cytochrome panel assay with activity outcomes. As to conditions: recombinant CYP, pro-luciferin dealkylation, luminescence, p450-cyp2c9; series mostly up to 57.1 µM.
Cytochrome P450 2C9 (Homo sapiens), sequence (P11712 whole entry, looked up): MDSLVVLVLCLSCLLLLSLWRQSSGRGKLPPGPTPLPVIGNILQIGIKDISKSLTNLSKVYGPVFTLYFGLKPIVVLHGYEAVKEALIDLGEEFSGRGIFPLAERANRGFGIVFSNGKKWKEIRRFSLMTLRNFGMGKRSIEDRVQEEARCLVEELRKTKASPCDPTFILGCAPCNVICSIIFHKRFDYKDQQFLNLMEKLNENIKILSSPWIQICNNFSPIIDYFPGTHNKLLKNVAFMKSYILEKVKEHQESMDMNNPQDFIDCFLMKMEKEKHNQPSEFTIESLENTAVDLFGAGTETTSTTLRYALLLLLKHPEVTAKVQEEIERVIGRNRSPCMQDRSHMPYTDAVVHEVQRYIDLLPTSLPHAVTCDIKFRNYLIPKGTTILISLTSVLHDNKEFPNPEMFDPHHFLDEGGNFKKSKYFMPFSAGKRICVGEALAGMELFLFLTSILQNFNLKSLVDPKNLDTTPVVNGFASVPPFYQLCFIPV
`Cc1cccc(OCCn2c(-c3ccco3)nc3ccccc32)c1`: the AC50 is 1.78 µM (active).
On to `CN(Cc1ccco1)c1ncncc1-c1cccc(C#N)c1`, for which the activity, negative = inhibition was 2.42% [at 2.29 µM] (inactive).
`CNc1ncncc1-c1ccccc1C`: the activity, negative = inhibition was -4.77% [at 2.29 µM] (inactive).
For `CN(C)CCC=C1c2ccccc2CCc2ccccc21`, the AC50 result was “inactive”.
As for `CC(C)(C)c1ccc(O)c(CN(Cc2cc(C(C)(C)C)ccc2O)C2CCCCC2)c1`, the activity, negative = inhibition was -4.75% [at 11.4 µM] (inactive).
On the same count and under the same terms, then `C#CCCCO/N=C1/C[C@@H](O)[C@@H](O)[C@@H]2[C@@H]3C(=O)N(C[C@@H]4CCCO4)C(=O)[C@H]3CC[C@H]12`, with -17.1% [at 11.4 µM] (inactive).
The same measure, in the same setting: then `Cc1cnc(CNc2ncncc2-c2ccoc2)cn1`, with 6.74% [at 2.29 µM] (inactive).
Take `Cc1ccc(-n2nnnc2-c2cnc3ccc(Cl)cc3c2-c2ccccc2)cc1`: the AC50 is 8.91 µM (active).
On to `NC(N)=Nc1nc2ccc([N+](=O)[O-])cc2[nH]1`, for which the activity, negative = inhibition was 9.74% [at 11.4 µM] (inactive).
As for `Cn1c(CN2CCCC2)nc2cc(NC(=O)C3CCCCC3)ccc21`, the AC50 result was “inactive”.
Regarding `N#CC(C#N)=NNc1ccc2cn[nH]c2c1`, the half-maximal activity concentration (AC50) is 2.51 µM (active).
Still for that read-out and setting: then `CSc1ccc2c(c1)[C@H](N1CCN(C)CC1)Cc1ccccc1S2`, with “inactive”; and `O=C(c1cccc(F)c1)N1CCC2(CCCN(c3ccc(-c4ccccc4)cc3)C2)CC1`, with 15.8 µM (active).
On the same count and under the same terms, then `CCCn1c(-c2ccccc2)nc2c(=O)n(C)c(=O)[nH]c21`, with 12.6 µM (active); and `CCn1c(O)c(/C=C2\C=Nc3ccccc32)sc1=Nc1ccc(C)cc1`, with 2.24 µM (active).
Take `COc1ccc(CNc2ncncc2-c2ccc(C(=O)N(C)C)cc2)c(OC)c1`: the activity, negative = inhibition is -28.8% [at 2.29 µM] (inactive).
On to `CCOc1ccc(NC(=O)c2ccc(Br)o2)c([N+](=O)[O-])c1`, for which the AC50 entry is “inactive”.
As to `Cc1cccc(CNc2cc(-c3c(C)noc3C)ncn2)c1`, the activity, negative = inhibition was -2.84% [at 2.29 µM] (inactive).
As to `N#Cc1c(N2CCN(C(=O)c3ccccc3Cl)CC2)nc(-c2ccccc2)c2c1CCCC2`, the concentration at half-maximal activity (AC50) was 2.51 µM (active).
In the case of `Fc1ccc(Nc2nc(-c3ccoc3)nc3ccccc23)cc1`, the activity, negative = inhibition is 8.98% [at 2.29 µM] (inactive).
The same measure, in the same setting: then `CN(C)C[C@H]1CCC[C@@H](CN(C)C)C1=O`, with 1.9% [at 11.4 µM] (inactive).
As to `CC(C)CN1CCCC2(CCN(C(=O)c3cccc(F)c3)CC2)C1`, the AC50 entry is “inactive”.
Consider `FC(F)(F)c1nc(-c2ccncc2)ncc1-c1nnnn1-c1ccccc1`, for which the half-maximal activity concentration (AC50) was 2.82 µM (active).
In the case of `C/C=C\C(=O)N(CC)c1ccccc1C`, the activity, negative = inhibition was -28.3% [at 25.6 µM] (inactive).
Still for that read-out and setting: then `COCCNc1nc(-c2c(C)noc2C)nc2ccccc12`, with 15% [at 2.29 µM] (inactive).
Take `Cc1ccc(NCCC(=O)c2ccc(Cl)cc2)cc1C`: the AC50 result was “inactive”.
On to `OCC1CCCN(Cc2ccc(-c3ccccc3)cc2)C1` (stereo unspecified), for which the AC50 result is “inactive”.
For the compound `COCn1c2ccccc2c2nnc(C(C)=O)nc21`, the activity, negative = inhibition was 13.8% [at 11.4 µM] (inactive) and -8.55% [at 11.4 µM] (inactive).
Take `CC1=NN(c2ccccc2)C(=O)/C1=C\N1CC(C)OC(C)C1` (stereo unspecified): the AC50 entry is “inactive”.
On the same count and under the same terms, then `CCc1ccc(-c2csc(NC(=O)C3CCCO3)c2C(=O)OC(C)C)cc1` (stereo unspecified), with 4.47 µM (active); and `COc1ccc(/C=N/NC(=O)c2cc(-c3ccc(C)cc3C)nc3ccccc23)cc1COC(C)=O`, with 0.794 µM (active); and `O=C1N/C(=C\c2ccc(N3CCOCC3)c(F)c2)C(=O)N1Cc1ccccc1`, with “inactive”.
On the same count and under the same terms, then `O=S(=O)(c1ccccc1)N1CCC2(CCCN(c3cccc(-c4ccccc4)c3)C2)CC1`, with “inactive”.
On the same count and under the same terms, then `COC(=O)C(C(=O)OC)C(C[N+](=O)[O-])c1ccc(OC)c(OC)c1` (stereo unspecified), with “inactive”; and `Cc1cc(C)c(S(=O)(=O)N2CCCCC2)c(C)c1N(C)S(=O)(=O)c1ccccc1`, with 2 µM (active); and `CC(C)CC(C(=O)NCC1CCCO1)N(C(=O)Cn1nnc(-c2ccc(F)cc2)n1)c1cccc(C(F)(F)F)c1` (stereo unspecified), with 7.94 µM (active).
With `Cc1ccccc1-n1ncc2c(SCC(=O)N3c4ccccc4CC3C)ncnc21` (stereo unspecified), the AC50 is 10 µM (active).
On the same count and under the same terms, then `c1ccc(-c2nc(-c3cccs3)[nH]c2-c2ccccc2)cc1`, with 6.31 µM (active); and `CCOC(=O)C1=C(CSc2nc3ccccc3s2)NC(=O)NC1c1cc(C)ccc1C` (stereo unspecified), with 3.55 µM (active).
The same measure, in the same setting: then `Cc1ccc2nc(NC(=O)COC(=O)CSc3nc(C)cc(C)n3)sc2c1`, with 3.98 µM (active); and `COCC(=O)N1CCC2(CCN(Cc3ccccc3OC)CC2)CC1`, with “inactive”; and `CCOC(=O)c1cccc(NC(=O)COc2ccc([N+](=O)[O-])cc2)c1`, with 14.1 µM (active).
As for `COc1ccc(C[C@H](N)C(=O)N[C@@H]2[C@H](O)[C@H](n3cnc4c(N(C)C)ncnc43)O[C@@H]2CO)cc1`, the AC50 result was “inactive”.
Same read-out and setting: then `CC1=NOC(=O)/C1=C\c1ccc(-c2ccc(Cl)cc2Cl)o1`, with 10 µM (active).
Still for that read-out and setting: then `CCOC(=O)c1sc2nc3c(cc2c1N)COC(C(C)C)C3` (stereo unspecified), with “inactive”.
On to `CN(C)C(=O)c1ccc(-c2ccc3ncnc(Nc4ccc(F)cc4)c3c2)cc1`, for which the activity, negative = inhibition is 6.1% [at 2.29 µM] (inactive).
With `COc1cccc(Cn2nnc3c(=O)[nH]c(C4CCCN(C(=O)c5ccccc5Cl)C4)nc32)c1` (stereo unspecified), the AC50 is 5.01 µM (active).
Still for that read-out and setting: then `Cn1cc(-c2nc3cnc(N4CCOCC4)nc3n(C3CC3)c2=O)c2ccccc21`, with “inactive”.
Still for that read-out and setting: then `Cc1nn(C)c(Cl)c1NC(=O)OCc1ccc(F)cc1`, with “inactive”.
Consider `C/C(=N\NC(=O)COc1ccc([N+](=O)[O-])cc1)C(C)(C)C`, for which the AC50 entry is “inactive”.
Consider `Cc1cc(C)n2nc(SCc3cc(=O)oc4ccc5ccccc5c34)nc2n1`, for which the concentration at half-maximal activity (AC50) was 8.91 µM (active).
Same read-out and setting: then `COC(=O)N1CCC2(CC1)CN(C(c1ccccc1)c1ccccc1)C2`, with 10 µM (active).
For the compound `N=C1CCC[C@@H]1C(=S)SCCC(N)=O`, the activity, negative = inhibition was 17.6% [at 11.4 µM] (inactive).
For `CC(C)OC(=O)C(C)(C)Oc1ccc(C(=O)c2ccc(Cl)cc2)cc1`, the AC50 entry was “inactive”.
For the compound `CCOC(=O)Cn1nnc2c(sc3nc4c(c(-c5ccc(Cl)cc5)c32)CCC4)c1=O`, the concentration at half-maximal activity (AC50) is 12.6 µM (active).
For `CN1CCN(c2cc(-c3ccccc3C(F)(F)F)ncn2)CC1`, the activity, negative = inhibition is 4.29% [at 2.29 µM] (inactive).
For `Cc1nnc(-c2cccc(Br)c2)c2cn(-c3ccc(Br)cc3)nc12`, the concentration at half-maximal activity (AC50) is 2 µM (active).
Still for that read-out and setting: then `COc1ccc(C(=O)NC(=S)NNC(=O)CCc2ccccc2)cc1`, with 2.82 µM (active); and `Cc1cccc(C(=O)NNC(=O)C(=O)NC(C)(C)C)c1`, with “inactive”.
Still for that read-out and setting: then `COC(=O)[C@@]1(Cc2ccc(F)cc2)[C@H]2c3cc(C(=O)N4CCCC4)n(CCc4c[nH]c5ccccc45)c3C[C@H]2CN1C(=O)c1ccccc1`, with 2.51 µM (active); and `CCC/C=C(\CCC)C(NC(=O)c1ccc(C(=O)OC)cc1)c1ccc(C(=O)OC)cc1` (stereo unspecified), with 2 µM (active).
The same measure, in the same setting: then `CCOC(=O)NCN1C(=O)C2C3C=CC(C3)C2C1=O` (stereo unspecified), with “inactive”.
Take `O=C(OCc1nc2ccccc2s1)c1ccc(Br)s1`: the half-maximal activity concentration (AC50) was 4.47 µM (active).
The same measure, in the same setting: then `COCCN(C(=O)c1ccco1)c1nnc(-c2ccc(OC)cc2)s1`, with 28.2 µM (active).
Consider `C[C@@H]1Cc2ccccc2N1NC(=O)c1ccc(Cl)c(S(N)=O)c1` (stereo partly specified), for which the activity, negative = inhibition was -4.47% [at 25.6 µM] (inactive).
As to `COc1ccc2[nH]cc(CCNc3nc(-c4ccccc4OC)nc4ccccc34)c2c1`, the activity, negative = inhibition is -1.54% [at 2.29 µM] (inactive).
Take `Nc1nc2c(c(=O)[nH]1)N[C@H](CCNc1ccc(C(=O)O)cc1)CN2`: the activity, negative = inhibition was 10.2% [at 11.4 µM] (inactive).
Consider `Cc1c(NC(=O)CSc2nnnn2C)c(=O)n(-c2ccccc2)n1C`, for which the AC50 result was “inactive”.
On the same count and under the same terms, then `CN(Cc1ccccc1)S(=O)(=O)c1ccc(OCC(=O)N2CCOCC2)cc1`, with 14.1 µM (active).
With `COc1ccc(C(=O)c2ccc(OC)c(OC)c2)cc1OC`, the concentration at half-maximal activity (AC50) was 11.2 µM (active).
For the compound `CN1CCN(c2ncnc3ccc(-c4cccc(C#N)c4)cc23)CC1`, the activity, negative = inhibition was 10.4% [at 2.29 µM] (inactive).
As for `NC([N-]/N=C/c1ccccn1)=[S]=[Fe].O=S(=O)(O)O`, the activity, negative = inhibition was -29.5% [at 11.4 µM] (inactive).
Regarding `COc1ccc2[nH]c(=O)c(CN(CCO)C(=O)c3cccs3)cc2c1`, the AC50 entry was “inactive”.
Still for that read-out and setting: then `CCCCCC(=O)N1CC2(CC(c3cccc(NC(=O)c4ccccc4)c3)=NO2)C[C@@H]1C(N)=O` (stereo partly specified), with “inactive”.
For `CCCC[C@@H]1C[C@H]1C(NC(=O)c1cccnc1)c1ccc(Cl)cc1` (stereo partly specified), the AC50 was 12.6 µM (active).
On to `COc1ccc(-c2nc(C#N)c(N3CCC(C(N)=O)CC3)o2)cc1OC`, for which the AC50 result was “inactive”.
Same read-out and setting: then `CC(C)(C)[C@@]1(O)CCN2C[C@@H]3c4ccccc4CCc4cccc(c43)[C@@H]2C1`, with 1.58 µM (active).
Take `Cc1ccccc1-c1ccc2ncnc(NC3CC3)c2c1`: the activity, negative = inhibition is 19.9% [at 2.29 µM] (inactive).
On to `Cc1cc2ncn(/N=C/c3ccc([N+](=O)[O-])o3)c2cc1C`, for which the AC50 entry is “inactive”.
On the same count and under the same terms, then `Cc1cccc(CCNc2nc3ccccc3n3nnnc23)c1`, with “inactive”.
Same read-out and setting: then `Cc1sc(NC(=O)c2ccco2)c(C(c2ccncc2)N2CCOCC2)c1C` (stereo unspecified), with 2.24 µM (active).
